± gives the standard deviation of the averaged measurements.
Tested on: Renilla luciferase (RLuc)
Assay: residual bioluminescent signal relative to negative control without GSH; higher = less interference (more residual luciferase signal)
Settings: screening conditions buffer
Method: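 Selected metal salts at 3-4 concentrations tested on purified FLuc, NLuc or RLuc in screening buffer with 0, 0.2 or 2 mM glutathione added; 10 min enzyme pre-incubation at RT, luminescence 10 min after substrate. Signal normalised to negative control without GSH (% N_VALUE); triplicate wells.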

[1] = metal salt concentration 1 mM, glutathione 0 mM
[2] = metal salt concentration 1 mM, glutathione 0.2 mM
[3] = metal salt concentration 1 mM, glutathione 2 mM

Compound | residual bioluminescent signal (metal salt concentration 0.005 mM, glutathione 0 mM) | residual bioluminescent signal (metal salt concentration 0.005 mM, glutathione 0.2 mM) | residual bioluminescent signal (metal salt concentration 0.005 mM, glutathione 2 mM) | residual bioluminescent signal (metal salt concentration 0.536 mM, glutathione 0 mM) | residual bioluminescent signal (metal salt concentration 0.536 mM, glutathione 0.2 mM) | residual bioluminescent signal (metal salt concentration 0.536 mM, glutathione 2 mM) | residual bioluminescent signal [1] | residual bioluminescent signal [2] | residual bioluminescent signal [3] | residual bioluminescent signal (metal salt concentration 5 mM, glutathione 0 mM) | residual bioluminescent signal (metal salt concentration 5 mM, glutathione 0.2 mM) | residual bioluminescent signal (metal salt concentration 5 mM, glutathione 2 mM) | residual bioluminescent signal (metal salt concentration 0.02 mM, glutathione 0 mM) | residual bioluminescent signal (metal salt concentration 0.02 mM, glutathione 0.2 mM) | residual bioluminescent signal (metal salt concentration 0.02 mM, glutathione 2 mM) | residual bioluminescent signal (metal salt concentration 0.118 mM, glutathione 0 mM) | residual bioluminescent signal (metal salt concentration 0.118 mM, glutathione 0.2 mM) | residual bioluminescent signal (metal salt concentration 0.118 mM, glutathione 2 mM) | residual bioluminescent signal (metal salt concentration 0.5 mM, glutathione 0 mM) | residual bioluminescent signal (metal salt concentration 0.5 mM, glutathione 0.2 mM) | residual bioluminescent signal (metal salt concentration 0.5 mM, glutathione 2 mM)
[Cl][Fe]([Cl])[Cl] [iron(III) chloride] | 115 ± 9.3% | 116 ± 14% | 161 ± 26% | 36.6 ± 8% | 53 ± 4.8% | 101 ± 13% | 33.4 ± 2% | 39.3 ± 5.5% | 48.9 ± 13% | 2.29 ± 1.6% | 0.915 ± 0.4% | 2.06 ± 1.4% |  |  |  |  |  |  |  |  | 
[Cl][Fe][Cl] [iron(II) chloride] |  |  |  |  |  |  | 12.3 ± 4.2% | 18.7 ± 10% | 32 ± 11% |  |  |  | 86.2 ± 14% | 91.9 ± 18% | 122 ± 5.5% | 47.6 ± 13% | 56.5 ± 11% | 75.7 ± 7.6% | 16.5 ± 3.1% | 22.9 ± 4.2% | 31.1 ± 5.1%
